In PubChem BioAssay (NCATS):
Inconclusive results are not listed. Active and inactive are the calls of the source. Unless noted, the call rests on the fitted dose curve; in most records, active means well fitted curve in the direction sought with a large enough effect; inconclusive means small, poorly fitted or top-dose-only effect, or another doubt; inactive means no such curve, though single readings can be large; an effect the other way counts as inactive or inconclusive.

Experiments:
[1] = Cell Viability - BJ (AID 421; calls by dose curve;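 further: potency means the concentration at half of the fitted maximal effect; cells exposed to compound for 40 hours at 37 °C before readout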); conditions: BJ fibroblast viability, qHTS
Outline: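 Cytotoxicity in human BJ foreskin fibroblasts is scored as loss of cellular ATP after a 40-hour exposure, measured by luciferase luminescence. Controls are DMSO and 100 uM tamoxifen.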

[2] = Cell Viability - Jurkat (AID 426;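 active means dose-dependent loss of cell ATP signal giving a full or clear fitted curve, ranked by lower potency value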;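 further: potency means the concentration at half of the fitted maximal effect; cells exposed to compound for 40 hours at 37 °C before ATP read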); conditions: qHTS
Outline: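 Cytotoxicity taken as drop in cellular ATP (CellTiter-Glo luminescence, 20 min room temperature) after 40 hr, 37C treatment of 5000 Jurkat Clone E6-1 cells per well; concentration-response fitted with Hill equation for AC50.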

[3] = Cell Viability - Hek293 (AID 427;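 active means compounds whose dose-response curve shows a full or clear partial loss of cell viability, called from curve shape rather than a numeric limit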;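 further: potency means the concentration at half of the fitted maximal effect; cells exposed to compound for 40 hours at 37 °C before reading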); conditions: qHTS
Outline: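 qHTS, human embryonic kidney (adenovirus-transformed) cells; 40 hr cpd, 37 °C; CellTiter-Glo ATP luminescence. Norm: DMSO = 0, 100 uM tamoxifen = 100% inhibition. Hill-fit AC50.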

[4] = Cell Viability - HepG2 (AID 433; calls by dose curve;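 further: potency means the concentration at half of the fitted maximal effect; potency for ATP loss meaning cytotoxicity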); conditions: qHTS
Outline: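 Read-out is luciferase-based quantitation of cellular ATP as a measure of viable HepG2 cells after 40 h treatment at 37 °C. Signal decrease is scaled between DMSO-only and 100 uM tamoxifen controls, with AC50 fitted by the Hill equation.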

[5] = Cell Viability - MRC5 (AID 434; calls by dose curve;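 further: potency means the concentration at half of the fitted maximal effect; cells exposed to compound for 40 hours at 37 °C; potency reflects cytotoxicity seen as loss of intracellular ATP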); conditions: MRC5 lung fibroblast viability, qHTS
Outline: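 ATP luminescence read-out (CellTiter-Glo, 20 min RT) after 40 hr, 37 °C compound exposure of 1500 MRC5 cells/well. Data normalized to DMSO (basal) and 100 uM tamoxifen (100% inhibition); AC50 from standard Hill equation.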

[6] = Cell Viability - SK-N-SH (AID 435; calls by dose curve; further: potency means the concentration at half of the fitted maximal effect); conditions: SK-N-SH neuroblastoma cell viability qHTS
Outline: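 Luminescent ATP signal served as the viability read-out after 40 hours of compound treatment of human neuroblastoma SK-N-SH cells. Concentration-response data, scaled between DMSO and 100 uM tamoxifen, gave AC50 values by standard Hill modeling.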

[7] = molecular target: Mitogen-activated protein kinase 10 (Mus musculus) (UniProt Q61831); assay: JNK3 AlphaScreen Assay (AID 530; active means well fitted curve in either direction with a large enough effect, not every such curve was filed as active;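 further: kinase came from lysate of stimulated human HepG2 cells; signal reports phosphorylation of biotinylated GST-cJun 1-79 at Ser73 with 10 µM ATP; on the % scale 0 is the no-effect control and ±100 the full control effect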)
Outline: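 Activity was read by AlphaScreen after JNK3-containing HepG2 lysate (cytokine pre-activated) phosphorylated biotinylated GST-cJun with 10 uM ATP at room temperature. Phospho-Ser73 cJun antibody with Protein-A acceptor beads provided detection.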

[8] = Cell Viability - N2a (AID 540); conditions: N2a mouse neuroblastoma cell viability; activity change, negative = cytotoxicity: at 92.2 µM (top of the series);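 further: plate controls were DMSO alone for no effect and tamoxifen control for full effect; nearly all actives have a fitted effect of over 45% in size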
Outline: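 CellTiter-Glo ATP luminescence, read 20 min after reagent at room temperature, reported viability following 40 h compound treatment at 37 °C. N2a mouse neuroblastoma cells seeded 1500/well; Hill equation gave AC50.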

[9] = Cell Viability - NIH 3T3 (AID 541); conditions: NIH 3T3 cell viability, qHTS; activity change, negative = cytotoxicity: at 92.2 µM (top of the series);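 further: plate controls were DMSO alone for no effect and tamoxifen positive control for full effect; nearly all actives have a fitted effect of over 25% in size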
Outline: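 Intracellular ATP (CellTiter-Glo luminescence, 20 min at room temperature) measured after 40 hr compound exposure at 37 °C of 1000 NIH 3T3 mouse fibroblasts/well in complete medium; AC50 derived by Hill-equation modelling of qHTS concentration-response curves.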

[10] = Cell Viability - H-4-II-E (AID 543); further: on the % scale 0 is the no-effect control and ±100 the full control effect; nearly all actives have a fitted effect of over 35% in size
Outline: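 CellTiter-Glo luminescence (intracellular ATP) measured after 40 h compound exposure at 37 °C in H-4-II-E rat hepatoma cells seeded at 1500/well. Values are AC50s fitted with the standard Hill equation.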

[11] = Cell Viability - Renal Proximal Tubule (AID 545); conditions: renal proximal tubule cells viability, primary cells of rat origin; at 91.7 µM (top of the series); further: nearly all actives have a fitted effect of over 40% in size
Outline: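 Luminescent ATP signal (CellTiter-Glo) served as the viability read-out after 40 hr compound exposure of freshly isolated rat proximal tubule cells at 37 °C. Concentration-dependent ATP loss was fitted with the Hill equation to give AC50.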

[12] = Cell Viability - Mesenchymal (AID 546); conditions: mesenchymal cells viability, qHTS; activity change, negative = cytotoxicity: at 91.7 µM (top of the series);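 further: cells exposed to compound for 40 hours before reading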
Outline: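 Human renal mesenchymal cells (glomerulus-derived), 1000 cells/well, 5 hr 37 °C pre-incubation; compound 40 hr, 37 °C; CellTiter-Glo, 20 min RT; luminescence; AC50 via Hill equation.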

[13] = Cellular Toxicity (caspase-3) HepG2 (AID 654);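 further: cells exposed to compound for 16 hours before reading; 0% = DMSO alone and 100% = caspase signal from 100 µM tamoxifen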
Outline: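 Caspase 3/7 activation is measured as a luminescence increase (aminoluciferin substrate) after 16 h compound exposure of human hepatocarcinoma HepG2 cells. AC50 values are Hill fits, scaled between DMSO baseline and 100 uM tamoxifen stimulation.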

[14] = Cellular Toxicity (caspase-3) Jurkat (AID 655); conditions: Jurkat caspase-3 activation, luminescence, DMSO = 0%, tamoxifen = 100%; at 92.2 µM (top of the series);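 further: cells exposed to compound for 16 h at 37 °C before reading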
Outline: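 5000 Jurkat cells/well; compound 16 hr, 37 °C; Caspase-Glo 3/7 added, 20 min RT; luminescence read. Norm: DMSO = 0%, tamoxifen 100 uM = 100%. AC50, Hill model.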

[15] = Cellular Toxicity (caspase-3) HUV-EC-C (AID 656)
Outline: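 qHTS; HUV-EC-C, 1000 cells/well; 5 hr settle, 16 hr cmpd, 37°C; Caspase-Glo 3/7, 20 min RT; luminescence. Norm: DMSO = 0%, tamoxifen 100 uM = 100%. Hill-fit AC50.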

[16] = Cellular Toxicity (caspase-3) SHSY5Y (AID 657);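 further: cells exposed to compound for 16 hours at 37 °C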
Outline: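 qHTS, SH-SY5Y, 1500 cells/well, 5 h pre-incubation 37 °C; compound 16 h 37 °C; Caspase-Glo 3/7 1 h RT; luminescence. Norm.: DMSO = 0, 10 uM staurosporine = 100%. Hill fit → AC50.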

[17] = Cellular Toxicity (caspase-3) BJ (AID 658);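 further: cells exposed to compound for 16 hours; 0% = DMSO basal and 100% = 10 µM staurosporine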
Outline: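 qHTS, BJ fibroblasts, 1000 cells/well; 5 hr preincubation, 16 hr compound, 37 °C; Caspase-Glo 3/7 reagent, 1 hr RT; luminescence. DMSO = 0%, 10 uM staurosporine = 100%. Hill-equation AC50.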

[18] = Cellular Toxicity (caspase-3) MRC-5 (AID 659);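 further: 0% = DMSO basal and 100% = 10 µM staurosporine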
Outline: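 MRC-5 fibroblasts, 1500/well; 16 h cpd, 37 °C; Caspase-Glo 3/7, 1 h RT; lumi read. Norm: DMSO = 0%, 10 uM staurosporine = 100%. Hill-fit AC50 from qHTS conc-response.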

[19] = Cellular Toxicity (caspase-3) Mesangial (AID 660);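 further: combined caspase 3 and 7 activity read by Caspase-Glo luminescence; cells exposed to compound for 16 h before the caspase read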
Outline: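 Caspase 3/7 activation measured by Caspase-Glo 3/7 luminescence (20 min, room temperature) following 16 h exposure of mesangial cells (1000/well); AC50 from Hill-equation fit, normalized to DMSO and 100 uM tamoxifen.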

[20] = Cellular Toxicity (caspase-3) SK-N-SH (AID 661);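 further: cells exposed to compound for 16 hours; 0% = DMSO basal and 100% = 10 µM staurosporine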
Outline: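 Caspase 3/7 activation was read by luminogenic substrate cleavage after 16 hour treatment of SK-N-SH cells. Signal was scaled between DMSO and 10 uM staurosporine, and concentration-response data were fitted with the Hill equation for AC50.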

[21] = Cellular Toxicity (caspase-3) H-4-II-E (AID 663); conditions: Potency: caspase-3 activation;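 further: cells exposed to compound for 16 hr before readout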
Outline: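 H-4-II-E rat hepatoma, 1500 cells/well, 5 hr settle at 37 °C; compound 16 hr, 37 °C, complete medium; Caspase-Glo 3/7, 20 min RT; luminescence. DMSO = 0%, 100 uM tamoxifen = 100%; Hill-equation AC50.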

[22] = Cellular Toxicity (caspase-3) Hek293 (AID 664);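 further: cells exposed to compound for 16 h at 37 °C before readout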
Outline: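 Concentration-response qHTS: caspase 3/7 activation measured by luminescent aminoluciferin substrate cleavage after 16 h compound exposure of Hek 293 cells. AC50 from Hill equation, with DMSO as basal and 100 uM tamoxifen as 100%.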

[23] = Cellular Toxicity (caspase-3) N2a (AID 665);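 further: compound exposure lasted 16 h at 37 °C before readout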
Outline: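 Caspase-3/7 activation measured as luminescence from Caspase-Glo reagent (1 h, room temperature) after 16 h compound exposure of mouse N2a cells. AC50 values from Hill-equation concentration-response, scaled between DMSO and 10 uM staurosporine.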

COc1ccc(/C=C/c2cc(OC)cc(=O)o2)cc1
inactive: Potency [1] > 92 µM | Potency [2] > 92 µM | Potency [3] > 92 µM | Potency [4] > 92 µM | Potency [5] > 92 µM | Potency [6] > 92 µM | Potency [7] | activity change, negative = cytotoxicity [8] -11.5% | Potency [9] | Potency [10] | activity change, negative = cytotoxicity [11] -20.5% | activity change, negative = cytotoxicity [12] -3.53% | outcome [13] | caspase-3 activation [14] -4.41% | outcome [15] | outcome [16] | outcome [17] | outcome [18] | outcome [19] | outcome [20] | Potency [21] | outcome [22] | outcome [23]
